{"source": "PubChem BioAssay (NCI)", "assay_in_all_cases": "NCI-60 one-dose screen, 48 h (100 = growth as untreated, 0 = no growth, -100 = all killed)", "settings_in_all_cases": "10 µM unless noted", "key": {"[1]": {"system": "NCI-H23 lung"}, "[2]": {"system": "NCI-H226 lung"}, "[3]": {"system": "NCI-H322M lung"}, "[4]": {"system": "HOP-62 NSCLC"}, "[5]": {"system": "NCI-H460 lung"}, "[6]": {"system": "HOP-92 NSCLC"}, "[7]": {"system": "NCI-H522 lung"}, "[8]": {"system": "A549/ATCC NSCLC"}, "[9]": {"system": "786-0 renal"}, "[10]": {"system": "COLO 205 colon"}}, "note": "The panel holds about 83,000 compounds, 20% with a hit somewhere; the sample as a whole holds those more often.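 Testing used 96-well plates and a 48-hour single-concentration exposure. Example: -40 means 40% of the starting cells died.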 Values without a mark were called inactive. Active and inactive are the calls of the source. The calls were made as follows: active = growth percent below 10; inactive = the rest."}
{"smiles": "Cc1c(CN)cc(-c2ccc(Cl)cc2)n1-c1ccccc1", "values": [{"measurement": "growth", "setting": "[1]", "value": 73.8, "unit": "%"}, {"measurement": "growth", "setting": "[2]", "value": 38.4, "unit": "%"}, {"measurement": "growth", "setting": "[3]", "value": 88.4, "unit": "%"}, {"measurement": "growth", "setting": "[4]", "value": 91.6, "unit": "%"}, {"measurement": "growth", "setting": "[5]", "value": 75.5, "unit": "%"}, {"measurement": "growth", "setting": "[6]", "value": 90.1, "unit": "%"}, {"measurement": "growth", "setting": "[7]", "value": 68, "unit": "%"}, {"measurement": "growth", "setting": "[8]", "value": 75.2, "unit": "%"}, {"measurement": "growth", "setting": "[9]", "value": 90.8, "unit": "%"}]}
{"smiles": "C#CCNC(=O)[C@]1(C)CCC[C@@]2(C)[C@H]1CC=C1C=C(C(C)C)CC[C@@H]12", "values": [{"measurement": "growth", "setting": "[1]", "value": 100, "unit": "%"}, {"measurement": "growth", "setting": "[2]", "value": 97.6, "unit": "%"}, {"measurement": "growth", "setting": "[3]", "value": 100, "unit": "%"}, {"measurement": "growth", "setting": "[4]", "value": 98.7, "unit": "%"}, {"measurement": "growth", "setting": "[5]", "value": 106, "unit": "%"}, {"measurement": "growth", "setting": "[6]", "value": 109, "unit": "%"}, {"measurement": "growth", "setting": "[7]", "value": 96.2, "unit": "%"}, {"measurement": "growth", "setting": "[8]", "value": 97.6, "unit": "%"}, {"measurement": "growth", "setting": "[9]", "value": 96.8, "unit": "%"}]}
{"smiles": "O=C(Cc1ccc(/C=C/C(=O)c2ncc[nH]2)cc1)Nc1cc(C(F)(F)F)cc(C(F)(F)F)c1", "values": [{"measurement": "growth", "setting": "[1]", "value": 93.9, "unit": "%"}, {"measurement": "growth", "setting": "[2]", "value": 103, "unit": "%"}, {"measurement": "growth", "setting": "[3]", "value": 96.4, "unit": "%"}, {"measurement": "growth", "setting": "[4]", "value": 106, "unit": "%"}, {"measurement": "growth", "setting": "[5]", "value": 93.7, "unit": "%"}, {"measurement": "growth", "setting": "[6]", "value": 116, "unit": "%"}, {"measurement": "growth", "setting": "[7]", "value": 96.6, "unit": "%"}, {"measurement": "growth", "setting": "[8]", "value": 81.1, "unit": "%"}, {"measurement": "growth", "setting": "[9]", "value": 52.2, "unit": "%"}]}
{"smiles": "OCCNCCNC(Cc1ccc(Cl)cc1)c1ccccc1", "note": "(stereo not given)", "values": [{"measurement": "growth", "setting": "[1]", "value": 96.2, "unit": "%"}, {"measurement": "growth", "setting": "[2]", "value": 98.1, "unit": "%"}, {"measurement": "growth", "setting": "[3]", "value": 93.1, "unit": "%"}, {"measurement": "growth", "setting": "[4]", "value": 72.2, "unit": "%"}, {"measurement": "growth", "setting": "[5]", "value": 107, "unit": "%"}, {"measurement": "growth", "setting": "[6]", "value": 38.4, "unit": "%"}, {"measurement": "growth", "setting": "[7]", "value": 64.1, "unit": "%"}, {"measurement": "growth", "setting": "[8]", "value": 88.1, "unit": "%"}, {"measurement": "growth", "setting": "[9]", "value": 57.5, "unit": "%"}]}
{"smiles": "COc1cc2c(cc1OCCCCN1CCN(C(=S)SCCC(C#N)(c3ccccc3)c3ccccc3)CC1)N=C[C@@H]1CCCN1C2=O", "values": [{"measurement": "growth", "setting": "[1]", "value": "-33.8% (active)"}, {"measurement": "growth", "setting": "[2]", "value": "-44.2% (active)"}, {"measurement": "growth", "setting": "[3]", "value": "-81.1% (active)"}, {"measurement": "growth", "setting": "[4]", "value": "7.67% (active)"}, {"measurement": "growth", "setting": "[5]", "value": "-73.9% (active)"}, {"measurement": "growth", "setting": "[6]", "value": "-72.4% (active)"}, {"measurement": "growth", "setting": "[7]", "value": "-54.1% (active)"}, {"measurement": "growth", "setting": "[8]", "value": "-32.1% (active)"}, {"measurement": "growth", "setting": "[9]", "value": "-85.2% (active)"}, {"measurement": "growth", "setting": "[10]", "value": "-7.95% (active)"}]}
{"smiles": "Nc1[nH]c(=S)nc2oc(-c3ccccc3)c(-c3ccccc3)c12", "values": [{"measurement": "growth", "setting": "[1]", "value": 94.5, "unit": "%"}, {"measurement": "growth", "setting": "[2]", "value": 107, "unit": "%"}, {"measurement": "growth", "setting": "[3]", "value": 105, "unit": "%"}, {"measurement": "growth", "setting": "[4]", "value": 86.6, "unit": "%"}, {"measurement": "growth", "setting": "[5]", "value": 113, "unit": "%"}, {"measurement": "growth", "setting": "[6]", "value": 102, "unit": "%"}, {"measurement": "growth", "setting": "[7]", "value": 94.8, "unit": "%"}, {"measurement": "growth", "setting": "[8]", "value": 98.1, "unit": "%"}, {"measurement": "growth", "setting": "[9]", "value": 103, "unit": "%"}]}
{"smiles": "CN1CCN(c2ccc3nc4c(nc3c2C(F)(F)F)C(=O)c2ncccc2C4=O)CC1", "values": [{"measurement": "growth", "setting": "[1]", "value": "-39.7% (active)"}, {"measurement": "growth", "setting": "[2]", "value": "-78.9% (active)"}, {"measurement": "growth", "setting": "[3]", "value": 36.6, "unit": "%"}, {"measurement": "growth", "setting": "[4]", "value": "-63.3% (active)"}, {"measurement": "growth", "setting": "[5]", "value": "-56.6% (active)"}, {"measurement": "growth", "setting": "[6]", "value": 27.5, "unit": "%"}, {"measurement": "growth", "setting": "[7]", "value": "-67.5% (active)"}, {"measurement": "growth", "setting": "[8]", "value": "-36.2% (active)"}, {"measurement": "growth", "setting": "[9]", "value": 36.7, "unit": "%"}, {"measurement": "growth", "setting": "[10]", "value": "-95% (active)"}]}
{"smiles": "CCN(CC)CCN1C(=O)c2c(c(C)c3c(oc4ccc(O)cc43)c2C)C1=O", "values": [{"measurement": "growth", "setting": "[1]", "value": 47.3, "unit": "%"}, {"measurement": "growth", "setting": "[2]", "value": 70, "unit": "%"}, {"measurement": "growth", "setting": "[3]", "value": 33.2, "unit": "%"}, {"measurement": "growth", "setting": "[4]", "value": 80.7, "unit": "%"}, {"measurement": "growth", "setting": "[5]", "value": "-45.6% (active)"}, {"measurement": "growth", "setting": "[6]", "value": 91.7, "unit": "%"}, {"measurement": "growth", "setting": "[7]", "value": 68.2, "unit": "%"}, {"measurement": "growth", "setting": "[8]", "value": 20.6, "unit": "%"}, {"measurement": "growth", "setting": "[9]", "value": "-36.2% (active)"}, {"measurement": "growth", "setting": "[10]", "value": 83.2, "unit": "%"}]}
{"smiles": "COc1cc2c(c(OC)c1OC)C(=O)CC(c1cccc(NC(=O)c3ccc(C#N)cc3)c1)O2", "note": "(stereo not given)", "values": [{"measurement": "growth", "setting": "[1]", "value": 70.6, "unit": "%"}, {"measurement": "growth", "setting": "[2]", "value": 68.3, "unit": "%"}, {"measurement": "growth", "setting": "[3]", "value": 91.4, "unit": "%"}, {"measurement": "growth", "setting": "[4]", "value": 73.6, "unit": "%"}, {"measurement": "growth", "setting": "[5]", "value": 85.6, "unit": "%"}, {"measurement": "growth", "setting": "[6]", "value": 67.6, "unit": "%"}, {"measurement": "growth", "setting": "[7]", "value": 46.6, "unit": "%"}, {"measurement": "growth", "setting": "[8]", "value": 77.4, "unit": "%"}, {"measurement": "growth", "setting": "[9]", "value": 91.9, "unit": "%"}]}
{"smiles": "O=c1nc(-c2ccccc2)c2cc(-c3ccc(C(F)(F)F)nc3)ccc2[nH]1", "values": [{"measurement": "growth", "setting": "[1]", "value": 89.5, "unit": "%"}, {"measurement": "growth", "setting": "[2]", "value": 100, "unit": "%"}, {"measurement": "growth", "setting": "[3]", "value": 92.9, "unit": "%"}, {"measurement": "growth", "setting": "[4]", "value": 106, "unit": "%"}, {"measurement": "growth", "setting": "[5]", "value": 106, "unit": "%"}, {"measurement": "growth", "setting": "[6]", "value": 105, "unit": "%"}, {"measurement": "growth", "setting": "[7]", "value": 85.3, "unit": "%"}, {"measurement": "growth", "setting": "[8]", "value": 111, "unit": "%"}, {"measurement": "growth", "setting": "[9]", "value": 100, "unit": "%"}]}
{"smiles": "O=C(Nc1ccccc1N1CCCC1=O)c1oc2ccc(F)cc2c1-c1cnn(-c2ccccc2)c1", "values": [{"measurement": "growth", "setting": "[1]", "value": "61.9% [50 µM]"}, {"measurement": "growth", "setting": "[2]", "value": "39.4% [50 µM]"}, {"measurement": "growth", "setting": "[3]", "value": "63% [50 µM]"}, {"measurement": "growth", "setting": "[4]", "value": "55.1% [50 µM]"}, {"measurement": "growth", "setting": "[5]", "value": "28.1% [50 µM]"}, {"measurement": "growth", "setting": "[6]", "value": "29.1% [50 µM]"}, {"measurement": "growth", "setting": "[7]", "value": "12.7% [50 µM]"}, {"measurement": "growth", "setting": "[8]", "value": "37.5% [50 µM]"}, {"measurement": "growth", "setting": "[9]", "value": "21.3% [50 µM]"}]}
{"smiles": "C=C(c1ccc(OC)c(/C=C/C(=O)c2ccc3c(c2)OCO3)c1)c1cc(OC)c(OC)c(OC)c1", "values": [{"measurement": "growth", "setting": "[1]", "value": 15.9, "unit": "%"}, {"measurement": "growth", "setting": "[2]", "value": "-40.4% (active)"}, {"measurement": "growth", "setting": "[3]", "value": 35.1, "unit": "%"}, {"measurement": "growth", "setting": "[4]", "value": 36, "unit": "%"}, {"measurement": "growth", "setting": "[5]", "value": "0.841% (active)"}, {"measurement": "growth", "setting": "[6]", "value": 12.7, "unit": "%"}, {"measurement": "growth", "setting": "[7]", "value": "5.55% (active)"}, {"measurement": "growth", "setting": "[8]", "value": 27.3, "unit": "%"}, {"measurement": "growth", "setting": "[9]", "value": 12.6, "unit": "%"}]}
{"smiles": "C#CC#CC#CC#CC#CC#CC#CC#CCC1OC[C@H](COC(=O)O[C@@H](C(=O)O[C@H]2C[C@@]3(O)[C@@H](OC(=O)c4ccccc4)[C@@H]4[C@]5(OC(C)=O)CO[C@@H]5C[C@H](O)[C@@]4(C)C(=O)[C@H](OC(C)=O)C(=C2C)C3(C)C)[C@@H](NC(=O)c2ccccc2)c2ccccc2)O1", "note": "(stereo not given in full)", "values": [{"measurement": "growth", "setting": "[1]", "value": 32.9, "unit": "%"}, {"measurement": "growth", "setting": "[2]", "value": 50.7, "unit": "%"}, {"measurement": "growth", "setting": "[3]", "value": 31.6, "unit": "%"}, {"measurement": "growth", "setting": "[4]", "value": 38.5, "unit": "%"}, {"measurement": "growth", "setting": "[5]", "value": 10.3, "unit": "%"}, {"measurement": "growth", "setting": "[6]", "value": 67.6, "unit": "%"}, {"measurement": "growth", "setting": "[7]", "value": 42.4, "unit": "%"}, {"measurement": "growth", "setting": "[8]", "value": 32.3, "unit": "%"}, {"measurement": "growth", "setting": "[9]", "value": 48.8, "unit": "%"}]}
